Rows were chosen to be rich in hits. Some 0.51% of all compounds tested hit in one or more screens of this group.
FMDV antiviral: shows antiviral activity against foot and mouth disease virus | 120,000 compounds, 0.23% hits | FMDV antiviral cell assay, firefly luciferase signal | Potency, µM (top dose mostly 57.5 µM), for the others: at the highest dose activity change, negative = inhibition, most hits filed as inhibitors; further: nearly all actives have a fitted effect of over 60% in size
FMDV Renilla: FMDV antiviral activity by Renilla signal; FMDV replicon cells, Renilla luciferase signal; Potency, µM (series often up to 57.5 µM), for the others: at the highest dose activity change, negative = inhibition, most hits filed as inhibitors; 120,000 compounds, 0.32% hits; further: nearly all actives have a fitted effect of over 55% in size
* marks the source's active call; other numbers are inactive results; u = inconclusive; ! = not active in a repeat; [ ] = dose if it differs, or a comment. The call rests on the fitted dose curve. On the % scale 0 is the no-effect control and ±100 the full control effect; potency means the concentration at half of the fitted maximal effect.

SMILES | FMDV antiviral | FMDV Renilla
CCn1c(=O)n(CC(=O)Nc2ccccc2C)c2ccccc21 | 0% | -10%
CC(=O)Nc1ccc(NC(=O)C(C)OC(=O)c2ccc3c(c2)NC(=O)CS3)cc1 (configuration not stated) | 3% | -10%[1.06 µM]
CC(=O)c1sc(=S)n(C)c1C | 6% | 3%
COc1ccc2sc(N(Cc3cccnc3)C(=O)c3cccs3)nc2c1 | u | 3.2µM*
CC(=O)c1c(C)[nH]c(C(=O)C(C)OC(=O)c2ccc(F)cc2)c1C (configuration not stated) | -24% | -6%[1.06 µM]
CCCCOc1ccc(CNC(=O)c2cc3n(n2)CCCN(Cc2ccc(C)cc2)C3=O)cc1 | 14µM* | -14%
Cc1ccccc1CNC(=O)CCNC(=O)C1CCCC1 | 9% | -9%
CC(=O)OC1CC(OC2C(O)CC(OC3C(O)CC(OC4CC(O)C5(C)C(CC[C@@H]6[C@@H]5CCC5(C)C(C7=CC(=O)OC7)CCC65O)C4)OC3C)OC2C)OC(C)C1O (some centres not stated) | 0.56µM* | 0.89µM*
CCCn1c(NCc2ccc(C)cc2)nc2c1c(=O)n(C)c(=O)n2C | u | 28µM*
CCOc1ccc(OC(=O)c2c(-c3ccccc3Cl)noc2C)cc1 | 28µM* | u
Cn1nc(C(=O)N2CCCCCC2)c2c1-c1ccsc1CC2 | 159% | 49%
CCCn1c(=O)n(CC(=O)NCc2nnc3n2CCCCC3)c2ccccc21 | -12% | -8%
O=C1C(O)=C(c2ccccc2)C(c2ccccc2F)N1c1ccc(F)cc1 (configuration not stated) | -26% | 3%
O=C(Nc1ccnn1Cc1cccs1)c1ccc(S(=O)(=O)N2CCCC2)cc1 | 14µM* | u
CN(C1CCCCCC1)S(=O)(=O)c1ccc2oc(=O)ccc2c1 | 10% | 21%
CCOc1ccc(/C=C(\C)[N+](=O)[O-])cc1 | u | -27%
O=C(CSc1c2c(nc3ccccc13)CCC2)Nc1cccc(C(F)(F)F)c1 | -11% | 123%
O=C(NCCCOC1CCCCC1)c1cc(=O)[nH]c2ccccc12 | 0% | 387%
COc1cc(C(=O)Nc2ncccc2C)cc(Cl)c1OC | 57% | 16%
COc1ccc(NC(=O)c2ccc(C3Nc4ccccc4S(=O)(=O)N3)cc2)cc1OC (configuration not stated) | 85% | 4%
O=C(CNC(=O)c1[nH]c2ccccc2c1Cl)NCc1ccccc1 | 110% | 110%
COc1ccccc1/C=C/C(=O)c1ccc(C)cc1OC | 0% | 31%
CC(=O)c1ccc(C(C)(C)C)cc1NC(=O)c1ccccc1 | 25% | 5%
CC(=O)N1CCN(Cc2coc(-c3ccc(Cl)cc3)n2)CC1 | 12% | u
CCOC(=O)C1CCCN(C(=O)c2cc3c(Cl)nc4ccccc4c3s2)C1 (configuration not stated) | 6.3µM* | -17%
SMILES | FMDV antiviral | FMDV Renilla
O=C1CCCc2c(O)cccc21 | 22%[11.5 µM] | -7%
COc1ccc(CNC(=O)Cn2c(=O)oc3cc(S(=O)(=O)N4CCCC4)ccc32)cc1 | 16% | -8%
COc1cc(NS(=O)(=O)c2ccc(C)cc2C)cc2sc(NC(=O)c3ccccc3)nc12 | -19% | 291%
N#C/C(=C\c1ccc(OCc2ccc(C#N)cc2)cc1)c1nc2ccccc2[nH]1 | -10% | 4µM*
N#CCCN1CCN(c2ccc(NS(=O)(=O)c3ccc(F)cc3Cl)c(C(=O)O)c2)CC1 | 5% | -12%
O=C(Nc1ccncc1)C1CCN(c2nc3ccccc3o2)CC1 | u | 16µM*
CCn1c(SCC(=O)Nc2ccccc2C(=O)OC)nc2ccsc2c1=O | -12% | 9%
CCCCCn1c(=N)n(CC(O)COc2cccc(C)c2)c2ccccc21 (configuration not stated) | u | 25µM*
Cc1nc(-c2ccc(CCNC(=O)c3nccnc3N)s2)cs1 | 26% | u
O=C(NN1CCOCC1)c1ccn(COc2ccc(Br)cc2)n1 | 6% | -11%
COc1ccc2[nH]c(C)c(CCNCc3ccc(C(F)(F)F)cc3)c2c1 | u | 4.5µM*
Cc1ccccc1CNc1ncnc2ccccc12 | 11µM* | u
CCOc1ccc(S(=O)(=O)Nc2nc3ccccc3nc2Nc2ccc(F)cc2)cc1 | 3% | 2%
N#Cc1ccc(OCCN2CCCc3ccccc32)cc1 | 0% | 8%
Cc1nc(-c2ccc(CNC(=O)c3nccnc3N)s2)cs1 | u | 8.9µM*
COc1ccccc1OCCn1cc(C(C)=O)c2ccccc21 | u | 16µM*
O=C(O)C/C(=C/c1ccsc1)c1nc2ccccc2s1 | 0% | 8%
N#CC1(NC(=O)CSCc2ccc(Cl)cc2)CCCCCC1 | 24% | 56%
CCCCCS(=O)(=O)c1oc(-c2cccs2)nc1S(=O)(=O)c1ccc(C)cc1 | -10% | -12%
N#CCOc1ccc(COc2cccc(C#N)c2)cc1 | 111% | 8%
Fc1ccccc1-c1ccc(CNCC2CCNCC2)o1 | -8% | -28%
CCOC(=O)N1CCN(c2ncc3c(n2)CC(c2ccc(OC)c(OC)c2)CC3=O)CC1 (configuration not stated) | -2% | -5%
Cn1c(=O)c2c(nc(NCCO)n2Cc2ccc(F)cc2)n(C)c1=O | 10µM* | 7.9µM*
